Data: ChEMBL document CHEMBL2218924, “A broad activity screen in support of a chemogenomic map for kinase signalling research and drug discovery” (Biochem J, 2013)

These molecules were tested against PAS domain-containing serine/threonine-protein kinase (Homo sapiens) (UniProt Q96RG2). Conditions: at 1 µM.
Sequence of PAS domain-containing serine/threonine-protein kinase (Homo sapiens) (Q96RG2 whole entry, the tested form may be a part): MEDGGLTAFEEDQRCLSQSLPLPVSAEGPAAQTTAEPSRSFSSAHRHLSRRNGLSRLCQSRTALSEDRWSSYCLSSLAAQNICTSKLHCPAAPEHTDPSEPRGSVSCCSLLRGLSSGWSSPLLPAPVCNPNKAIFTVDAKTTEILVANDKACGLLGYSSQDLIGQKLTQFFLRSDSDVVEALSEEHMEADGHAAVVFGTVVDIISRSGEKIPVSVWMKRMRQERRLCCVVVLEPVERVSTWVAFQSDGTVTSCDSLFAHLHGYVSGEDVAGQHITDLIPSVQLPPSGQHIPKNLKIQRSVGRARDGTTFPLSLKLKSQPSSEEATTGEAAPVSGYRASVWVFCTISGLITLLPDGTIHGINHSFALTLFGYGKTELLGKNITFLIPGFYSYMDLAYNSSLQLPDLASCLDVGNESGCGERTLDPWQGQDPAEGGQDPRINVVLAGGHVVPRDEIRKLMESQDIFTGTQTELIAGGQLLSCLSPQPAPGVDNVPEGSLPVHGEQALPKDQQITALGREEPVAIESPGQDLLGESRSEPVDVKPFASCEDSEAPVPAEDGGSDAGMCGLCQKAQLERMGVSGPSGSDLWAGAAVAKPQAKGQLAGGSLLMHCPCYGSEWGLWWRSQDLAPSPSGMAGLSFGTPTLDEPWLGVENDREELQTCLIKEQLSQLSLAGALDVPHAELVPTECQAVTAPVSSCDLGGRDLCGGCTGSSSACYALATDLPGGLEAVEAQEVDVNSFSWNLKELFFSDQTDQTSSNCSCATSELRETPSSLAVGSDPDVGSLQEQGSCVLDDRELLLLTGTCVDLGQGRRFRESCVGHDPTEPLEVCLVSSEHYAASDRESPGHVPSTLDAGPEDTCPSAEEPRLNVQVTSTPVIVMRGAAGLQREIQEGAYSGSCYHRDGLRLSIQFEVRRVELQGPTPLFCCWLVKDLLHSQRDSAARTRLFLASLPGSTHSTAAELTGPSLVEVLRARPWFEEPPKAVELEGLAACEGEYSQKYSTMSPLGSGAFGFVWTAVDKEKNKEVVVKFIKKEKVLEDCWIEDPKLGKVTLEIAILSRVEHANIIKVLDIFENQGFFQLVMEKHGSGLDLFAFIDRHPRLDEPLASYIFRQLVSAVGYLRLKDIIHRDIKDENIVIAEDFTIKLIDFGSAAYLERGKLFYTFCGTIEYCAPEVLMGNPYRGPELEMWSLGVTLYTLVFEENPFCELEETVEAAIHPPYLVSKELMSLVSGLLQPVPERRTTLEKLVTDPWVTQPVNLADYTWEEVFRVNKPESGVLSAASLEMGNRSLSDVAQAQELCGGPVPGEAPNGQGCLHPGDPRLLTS

SMILES | residual activity [%]
Nc1nccc(-c2c(-c3ccc(F)cc3)ncn2C2CCNCC2)n1 | 129
COc1ccc(C(=O)Nc2sc3c(c2C(N)=O)CCCC3)cc1OC | 95
Nc1cccc(-c2cc3c(Oc4cccc(O)c4)ncnc3[nH]2)c1 | 123
Oc1ccc(-c2nc(-c3ccc(F)cc3)c(-c3ccncc3)[nH]2)cc1 | 92
COc1cc2ncc(-c3ccccc3)nc2cc1OC | 90
COc1cc2ncnc(Nc3ccc(NC(=O)c4ccccc4)cc3)c2cc1OC | 133
NCCNc1ncc(C(N)=O)c(Nc2cccc(C(F)(F)F)c2)n1 | 114
O=C(CCCc1ccc(-c2ccccc2F)cc1)Nc1ccc(O)cc1 | 102
CCOC(=O)c1c(C)[nH]c(/C=C2\C(=O)Nc3ccccc32)c1C | 93
O=Nc1c(-c2c(O)[nH]c3ccccc23)[nH]c2ccccc12 | 112
Nc1ncnc2[nH]nc(Nc3ccc(F)cc3)c12 | 92
c1ccc(-c2n[nH]cc2-c2ccnc3ccccc23)nc1 | 95
N#C/C(=C(\N)Sc1ccc(N)cc1)c1ccccc1C(F)(F)F | 122
CO[C@H]1[C@@H](OC)C[C@H](C)[C@@H](OC)C2=CC(=O)C=C(NC(=O)/C(C)=C/C=C/[C@H](OC)[C@@H](OC(N)=O)/C(C)=C/[C@@H]1C)C2=O | 125
COc1ccc(-c2cnc3c(-c4ccsc4)cnn3c2)cc1 | 138
O=C1NC(=O)c2c1c1c3ccccc3[nH]c1n1cncc21 | 57
O=S(=O)(c1cccc2cnccc12)N1CCCNCC1 | 83
O=c1cc(N2CCNCC2)oc2c(-c3ccccc3)cccc12 | 148
O=C(O)/C=C/c1cc(Br)c(Br)c(Br)c1Br | 63

SMILES | residual activity [%]
Cn1cc(/C=C2\C(=O)Nc3ccc(S(N)(=O)=O)cc32)c2ccccc21 | 97
O=C1Nc2ccccc2/C1=C\c1c(Cl)[nH]c2ccccc12 | 99
O=c1c2ccccc2[nH]c(=S)n1CCN1CCC(=C(c2ccc(F)cc2)c2ccc(F)cc2)CC1 | 85
CC(=O)O/N=C1\C(=C2\C(=O)Nc3cc(Br)ccc32)Nc2ccccc21 | 93
O=c1cc(-c2cccc3c2Sc2ccccc2S3)oc(N2CCOCC2)c1 | 109
Oc1c2ccccc2c2c3c(cccc13)N=N2 | 125
CCN(CC)CCNC(=O)c1c(C)[nH]c(/C=C2\C(=O)Nc3ccc(Cl)cc32)c1C | 70
O=[N+]([O-])c1ccc(-c2nc(-c3ccc(F)cc3)c(-c3ccncc3)[nH]2)cc1 | 126
CCN(CC)C(=O)c1ccc(Nc2nc(OCC3CCCCC3)c3nc[nH]c3n2)cc1 | 135
O=C1NC(=O)c2cc(Nc3ccc(F)cc3)c(Nc3ccc(F)cc3)cc21 | 105
O=C(Nc1cccc(Nc2nccc(Nc3cccc(C(F)(F)F)c3)n2)c1)C1CC1 | 75
COc1cc2nccc(Oc3ccc(NC(=O)Nc4cc(C)on4)c(Cl)c3)c2cc1OC | 100
Ic1cccc(CSc2nnc(-c3ccncc3)o2)c1 | 108
c1ccc(-c2n[nH]c3c2oc2ccccc23)cc1 | 130
COc1ccc(S(=O)(=O)N(CCO)c2ccccc2CN(C)C/C=C/c2ccc(Cl)cc2)cc1 | 116
COc1ccc(Cl)cc1NC(=O)Nc1cc(C)nc2ccccc12 | 98
O=C1NC(=O)/C(=C/c2ccc3c(c2)OC(F)(F)O3)S1 | 81
Cc1ccc(S(=O)(=O)/C=C/C#N)cc1 | 82
O=C1Nc2ccc(Br)cc2/C1=C\c1cc2c([nH]1)CCCC2 | 129
